# Structures can show the parent of a compound that is named as a salt.
# Key:
# Experiment in all cases: thermal shift delta Tm vs DMSO control; higher = stronger stabilization (binding)
# Settings in all cases: 12.5 µM; protein concentration 2 µM
# LOC_OS01G01410-cb001 = tested on: LOC_OS01G01410-cb001
# Summary of the method: (§1)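 Compounds dissolved in DMSO were added to purified rice kinase domain constructs, which had been expressed in E. coli, for differential scanning fluorimetry. Each well held 19.5 μl of 2 μM kinase in 100 mM potassium phosphate pH 7.5, 150 mM NaCl, 10% glycerol and 5 × SYPRO Orange. Fluorescence was followed from 25°C to 95°C at a rate of 0.05°C/s. Shifts in Boltzmann-fitted melting temperature are triplicate means relative to DMSO-only protein.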
# LOC_OS01G02750-cb003 = tested on: LOC_OS01G02750-cb003
# Summary of the method: as §1
# LOC_OS01G10900-cb004 = tested on: LOC_OS01G10900-cb004
# Summary of the method: as §1
# LOC_OS01G13800-cb001 = tested on: LOC_OS01G13800-cb001
# Summary of the method: as §1
# LOC_OS01G14860-cb001 = tested on: LOC_OS01G14860-cb001
# Summary of the method: as §1
# LOC_OS01G21960-cb002 = tested on: LOC_OS01G21960-cb002
# Summary of the method: as §1
# LOC_OS01G39600-cb002 = tested on: LOC_OS01G39600-cb002
# Summary of the method: as §1
# LOC_OS01G48390-cb002 = tested on: LOC_OS01G48390-cb002
# Summary of the method: as §1
# LOC_OS01G51400-cb002 = tested on: LOC_OS01G51400-cb002
# Summary of the method: as §1
# LOC_OS01G52050-cb004 = tested on: T1, LOC_OS01G52050-cb004
# T1 sequence (whole entry): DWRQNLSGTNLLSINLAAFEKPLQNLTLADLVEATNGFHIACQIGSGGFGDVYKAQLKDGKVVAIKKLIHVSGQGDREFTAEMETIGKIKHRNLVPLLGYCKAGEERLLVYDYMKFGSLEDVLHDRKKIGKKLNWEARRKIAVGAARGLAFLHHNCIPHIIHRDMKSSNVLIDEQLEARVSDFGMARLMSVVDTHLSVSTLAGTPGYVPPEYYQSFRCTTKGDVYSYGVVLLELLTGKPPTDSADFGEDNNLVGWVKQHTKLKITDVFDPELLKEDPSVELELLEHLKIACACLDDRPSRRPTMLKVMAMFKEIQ
# Summary of the method: as §1
# LOC_OS01G57100-cb003 = tested on: LOC_OS01G57100-cb003
# Summary of the method: as §1
# LOC_OS01G60330-cb001 = tested on: LOC_OS01G60330-cb001
# Summary of the method: as §1
# LOC_OS01G60700-cb002 = tested on: LOC_OS01G60700-cb002
# Summary of the method: as §1
# LOC_OS01G63280-cb003 = tested on: LOC_OS01G63280-cb003
# Summary of the method: as §1
# LOC_OS01G67340-cb003 = tested on: LOC_OS01G67340-cb003
# Summary of the method: as §1
# LOC_OS01G70970-cb002 = tested on: LOC_OS01G70970-cb002
# Summary of the method: as §1
# LOC_OS02G07810-cb001 = tested on: LOC_OS02G07810-cb001
# Summary of the method: as §1
# LOC_OS02G08530-cb003 = tested on: LOC_OS02G08530-cb003
# Summary of the method: as §1
# LOC_OS02G14120-cb001 = tested on: LOC_OS02G14120-cb001
# Summary of the method: as §1
# LOC_OS02G17970-cb001 = tested on: LOC_OS02G17970-cb001
# Summary of the method: as §1
SMILES,thermal shift delta Tm (LOC_OS01G01410-cb001) [°C],thermal shift delta Tm (LOC_OS01G02750-cb003) [°C],thermal shift delta Tm (LOC_OS01G10900-cb004) [°C],thermal shift delta Tm (LOC_OS01G13800-cb001) [°C],thermal shift delta Tm (LOC_OS01G14860-cb001) [°C],thermal shift delta Tm (LOC_OS01G21960-cb002) [°C],thermal shift delta Tm (LOC_OS01G39600-cb002) [°C],thermal shift delta Tm (LOC_OS01G48390-cb002) [°C],thermal shift delta Tm (LOC_OS01G51400-cb002) [°C],thermal shift delta Tm (LOC_OS01G52050-cb004) [°C],thermal shift delta Tm (LOC_OS01G57100-cb003) [°C],thermal shift delta Tm (LOC_OS01G60330-cb001) [°C],thermal shift delta Tm (LOC_OS01G60700-cb002) [°C],thermal shift delta Tm (LOC_OS01G63280-cb003) [°C],thermal shift delta Tm (LOC_OS01G67340-cb003) [°C],thermal shift delta Tm (LOC_OS01G70970-cb002) [°C],thermal shift delta Tm (LOC_OS02G07810-cb001) [°C],thermal shift delta Tm (LOC_OS02G08530-cb003) [°C],thermal shift delta Tm (LOC_OS02G14120-cb001) [°C],thermal shift delta Tm (LOC_OS02G17970-cb001) [°C]
CN(C)CCCn1cc(C2=C(c3c[nH]c4ccccc34)C(=O)NC2=O)c2ccccc21,0.25,0.71,0.3,0.25,1.17,2.73,0.78,-0.07,0.26,-0.04,0.59,1.19,0.85,0.38,0.56,0.73,0.35,0.74,0.09,0.48
O=c1ccc2ccc(O)c(O)c2o1 [Daphnetin],0.85,,0.22,0.62,0.62,1.18,-0.43,0.92,0.41,0.08,4.5,1.15,1.06,0.68,0.06,0.05,1.27,1.2,0.72,1.06
Cc1ccc(C(=O)Nc2cccc(C(F)(F)F)c2)cc1Nc1nc(-c2cccnc2)nc2c1cnn2C,1.82,7.19,1.25,1.68,1.28,2.07,,2.62,1.11,2.93,2.35,2.86,1.11,0.24,0.79,0.92,1.8,1.77,0.87,2.02
CN1C(=O)[C@@H](NC(=O)c2n[nH]c(Cc3ccccc3)n2)COc2ccccc21,0.8,1.65,0.07,0.83,0.52,0.05,0.62,0.43,0.45,2.47,0.85,0.1,0.2,0.29,0.17,0.41,-0.03,0.55,0.71,0.62
Cc1ccc(NC(=O)Nc2cc(C(F)(F)F)ccc2F)cc1Nc1ccc2c(c1)NC(=O)/C2=C\c1ccc[nH]1,0,4.91,-0.66,3.11,2.49,4.16,2.94,3.2,,4.68,2.33,1.66,0.91,2.05,1.55,1.83,3.74,-2.7,0.57,1.85
CO[C@H]1C[C@@H]2CC[C@@H](C)[C@@](O)(O2)C(=O)C(=O)N2CCCC[C@H]2C(=O)O[C@H]([C@H](C)C[C@@H]2CC[C@H](n3cnnn3)[C@H](OC)C2)CC(=O)[C@H](C)/C=C(\C)[C@@H](O)[C@@H](OC)C(=O)[C@H](C)C[C@H](C)/C=C/C=C/C=C/1C [Zotarolimus(ABT-578)],0.49,0.69,0.11,-0.04,0.22,1.09,,1.07,0.06,1,2.14,2.43,1.29,0.68,0.45,0.71,1.19,0.56,0.48,1.06
Cc1ccccc1-n1c(Cn2nc(-c3cccc(O)c3)c3c(N)ncnc32)nc2cccc(C)c2c1=O,0.31,0.33,0.02,-0.2,-0.04,0.03,-0.15,0.39,0.33,,1.41,0.24,1.19,0.18,0.86,0.24,1.1,0.86,-1.12,-0.12
O=C1Nc2ccc(I)cc2/C1=C/c1cc(Br)c(O)c(Br)c1,5.94,0.5,6.08,2.56,5.73,5.54,25.1,2.41,0.7,3.09,7.97,7.94,2.48,,,2.79,3.4,4.19,5.66,3.87
C=CC(=O)Nc1cccc(C)c1Nc1ncc2cc(-c3c(Cl)c(OC)cc(OC)c3Cl)ccc2n1,0.73,1.61,1.22,0.52,0.39,0.77,0.15,0.36,0.29,0.2,1.11,1.2,0.26,-0.06,0.6,0.35,0.78,0.7,1.59,0.63
COC(=O)[C@]12CCC(C)(C)C[C@H]1[C@H]1C(=O)C=C3[C@@]4(C)C=C(C#N)C(=O)C(C)(C)[C@@H]4CC[C@@]3(C)[C@]1(C)CC2 [Bardoxolone Methyl],-2.64,0,-14.8,-0.32,-4.11,-0.25,,-0.51,-7.84,-10.5,,-0.58,,-6.77,-5.05,-11,0.28,-2.07,-4.67,-0.5
CN1CCCN(C(=O)c2cccc(-c3ccc(/C=C4/C(=O)Nc5ccc(Cl)cc54)o3)c2)CC1,2.05,1.47,2.9,0.13,4.25,1.58,,1.96,0.12,0.58,1.45,3.07,1.97,1.12,0.39,1.61,0.97,3.51,3.94,1.03
CC(C)(C)c1cc(/C=C(\C#N)C(N)=S)cc(C(C)(C)C)c1O [Tyrphostin AG 879],2.99,5.43,4.19,2.01,2.28,1.97,,1.74,0.42,4.16,5.01,3.04,4.7,,,2.23,2.55,2.78,4.98,3.25
CCc1ccc(/C=C2/SC(=S)NC2=O)cc1,1.69,1.03,2.03,0.53,1.38,1.74,,0.63,0.67,1.47,3.2,1.11,2.87,0.27,0.34,1.39,1.4,1.74,1.62,1.54
Cc1nc2c(-c3cnc(N)nc3)nc(N3CCOCC3)nc2n1C(C)C,0.02,0.81,0.35,0.04,-0.18,0.83,1.29,0.44,0.69,,1.43,0.31,1.66,0.78,0.22,,1.23,1.18,0.05,2.41
CCCCCCCCc1ccc(CCC(N)(CO)CO)cc1 [Fingolimod (FTY720) HCl],-0.88,0.17,-0.2,-1.96,-1.24,-0.97,,-0.85,-1.12,-0.88,0.23,0.41,0.6,-1.03,-0.42,-0.82,-1.73,-0.4,-0.78,-0.74
Cn1cc(C2=C(c3ccc(Cl)cc3Cl)C(=O)NC2=O)c2ccccc21,4.05,13.7,6.42,1.69,6.48,4.64,18.2,2.99,13.9,14.6,6.65,11.5,4.75,15.7,,7.16,1.24,3.23,12.5,1.77
CN1CCN(c2ccc(Nc3cc(-c4cccc(-n5ccc6cc(C7CC7)cc(F)c6c5=O)c4CO)cn(C)c3=O)nc2)CC1,0.08,-0.04,0.34,-0.27,0.17,0.86,,0.24,0.38,0.27,0.99,0.83,1.11,0.24,-0.1,1.04,0.37,1.24,0.2,0.75
O=C(NC(NC(=S)Nc1ccc(F)c([N+](=O)[O-])c1)C(Cl)(Cl)Cl)C(c1ccccc1)c1ccccc1 (centres undefined),3.6,9.2,2.57,2.31,3.26,3.31,28.9,3.82,1.04,3.03,4.28,8.97,3.48,,0.17,1.86,3.38,2.71,2.37,3.46

# — the supplement of paper PMC9694430
